Values joined by “and” are separate entries in the source; they are usually repeats but may differ in a detail not shown here. Identical values can stand only once. The whole screen tested about 5,500 compounds, of which about 2,000 (36%) were called active. Not shown: some 18% with an inconclusive outcome. No stated cut-off is given here; in the data, active means normalized growth mostly below about 0.91 (no sharp cut-off); inconclusive means no clear call, values can overlap the other calls; inactive means mostly above about 0.92. The list shows a part of the results.
Assay: chemical genetic growth profiling, strain panel (AID 1159580);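 further: tested at 20 µM; growth read once vehicle control cultures reached saturation at 30 °C; 1 = growth at the plate median or of vehicle wells; lower values mean less growth of the strain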
Conditions: growth OD

Measured: normalized growth

OCCN1CCN(CCCN2c3ccccc3Sc3ccc(C(F)(F)F)cc32)CC1
inactive: S. cerevisiae deletion strains, locus YJR075W, strain HOC1, active compounds read low 0.939 and 0.985 | S. cerevisiae deletion strains, locus YKL009W, strain mrt4, active compounds read low 0.926 | S. cerevisiae deletion strains, locus YKL068W, active compounds read low 0.987 | S. cerevisiae deletion strains, locus YKL085W, strain MDH1 (second series), active compounds read low 0.981 | S. cerevisiae deletion strains, locus YKL085W, strain MDH1, active compounds read low 0.981 | S. cerevisiae deletion strains, locus YKL160W, strain elf1, active compounds read low 0.907 | S. cerevisiae deletion strains, locus YKL190W, strain CNB1, active compounds read low 0.975 | S. cerevisiae deletion strains, locus YKR026C, strain gcn3, active compounds read low 0.998 | S. cerevisiae deletion strains, locus YKR091W, strain srl3, active compounds read low 0.976 | S. cerevisiae deletion strains, locus YLL001W, strain dnm1, active compounds read low 0.983 | S. cerevisiae deletion strains, locus YLL026W, active compounds read low 0.968 | S. cerevisiae deletion strains, locus YLL041C, strain sdh2, active compounds read low 0.968 | S. cerevisiae deletion strains, locus YLR027C, strain aat2, active compounds read low 0.951 | S. cerevisiae deletion strains, locus YLR058C, strain SHM2, active compounds read low 0.976 | S. cerevisiae deletion strains, locus YLR102C, strain apc9, active compounds read low 0.995 | S. cerevisiae deletion strains, locus YLR221C, strain rsa3, active compounds read low 0.975 | S. cerevisiae deletion strains, locus YLR258W, strain gsy2, active compounds read low 0.949 | S. cerevisiae deletion strains, locus YLR262C, strain YPT6 (second series), active compounds read low 1.04 | S. cerevisiae deletion strains, locus YLR268W, strain sec22, active compounds read low 0.901 | S. cerevisiae deletion strains, locus YLR320W, strain mms22, active compounds read low 0.999 | S. cerevisiae deletion strains, locus YLR330W, strain CHS5, active compounds read low 1.03 | S. cerevisiae deletion strains, locus YLR357W, strain rsc2, active compounds read low 0.984 | S. cerevisiae deletion strains, locus YLR370C, strain arc18, active compounds read low 0.952 | S. cerevisiae deletion strains, locus YLR371W, strain rom2, active compounds read low 0.983 | S. cerevisiae deletion strains, locus YLR384C, strain iki3, active compounds read low 0.981 | S. cerevisiae deletion strains, locus YML016C, strain PPZ1, active compounds read low 0.994 | S. cerevisiae deletion strains, locus YML032C, strain rad52, active compounds read low 0.926 | S. cerevisiae deletion strains, locus YML120C, strain ndi1, active compounds read low 0.995 | S. cerevisiae deletion strains, locus YML124C, strain tub3, active compounds read low 1 | S. cerevisiae deletion strains, locus YMR078C, strain ctf18, active compounds read low 0.986 | S. cerevisiae deletion strains, locus YMR125W, strain sto1, active compounds read low 0.957 | S. cerevisiae deletion strains, locus YMR129W, active compounds read low 0.978 | S. cerevisiae deletion strains, locus YMR205C, strain PFK2, active compounds read low 0.992 | S. cerevisiae deletion strains, locus YMR223W, strain ubp8, active compounds read low 0.963 | S. cerevisiae deletion strains, locus YMR263W, strain SAP30, active compounds read low 0.933 and 0.994 | S. cerevisiae deletion strains, locus YMR307W, strain GAS1, active compounds read low 0.852 and 1.02 | S. cerevisiae deletion strains, locus YNL067W, strain RPL9B, active compounds read low 0.921 | S. cerevisiae deletion strains, locus YNL071W, strain lat1, active compounds read low 0.988 | S. cerevisiae deletion strains, locus YNL128W, strain TEP1, active compounds read low 0.944 | S. cerevisiae deletion strains, locus YNL153C, strain GIM3, active compounds read low 0.919 and 0.859 | S. cerevisiae deletion strains, locus YNL175C, strain NOP13, active compounds read low 1.01 | S. cerevisiae deletion strains, locus YNL197C, strain WHI3, active compounds read low 1.01 | S. cerevisiae deletion strains, locus YNL209W, strain ssb2, active compounds read low 0.952 | S. cerevisiae deletion strains, locus YNL224C, strain SQS1, active compounds read low 1.02 | S. cerevisiae deletion strains, locus YNL233W, strain BNI4, active compounds read low 0.909 | S. cerevisiae deletion strains, locus YNL248C, strain rpa49, active compounds read low 0.901 | S. cerevisiae deletion strains, locus YNL250W, strain rad50, active compounds read low 0.989 | S. cerevisiae deletion strains, locus YNL271C, strain bni1, active compounds read low 0.986 | S. cerevisiae deletion strains, locus YNL298W, strain CLA4, active compounds read low 0.963 | S. cerevisiae deletion strains, locus YNL307C, strain MCK1, active compounds read low 0.98 | S. cerevisiae deletion strains, locus YNL322C, strain KRE1 (second series), active compounds read low 0.968 | S. cerevisiae deletion strains, locus YNL322C, strain KRE1, active compounds read low 0.995 | S. cerevisiae deletion strains, locus YNR049C, strain mso1, active compounds read low 0.984 | S. cerevisiae deletion strains, locus YNR052C, strain pop2, active compounds read low 0.938 | S. cerevisiae deletion strains, locus YOL006C, strain TOP1, active compounds read low 0.629 | S. cerevisiae deletion strains, locus YOL012C, strain htz1 1.6 | S. cerevisiae deletion strains, locus YOL147C, strain pex11, active compounds read low 0.986 | S. cerevisiae deletion strains, locus YOR001W, strain rrp6, active compounds read low 0.943 | S. cerevisiae deletion strains, locus YOR061W, strain CKA2, active compounds read low 0.987 | S. cerevisiae deletion strains, locus YOR069W, strain VPS5, active compounds read low 0.986 | S. cerevisiae deletion strains, locus YOR070C, strain gyp1, active compounds read low 0.938 | S. cerevisiae deletion strains, locus YOR080W, strain dia2, active compounds read low 0.989 | S. cerevisiae deletion strains, locus YOR083W, strain WHI5 (second series), active compounds read low 0.886 | S. cerevisiae deletion strains, locus YOR136W, strain idh2, active compounds read low 0.978 | S. cerevisiae deletion strains, locus YOR144C, strain elg1, active compounds read low 0.999 | S. cerevisiae deletion strains, locus YOR184W, strain ser1, active compounds read low 0.99 | S. cerevisiae deletion strains, locus YOR265W, strain rbl2, active compounds read low 0.986 | S. cerevisiae deletion strains, locus YOR270C, strain vph1, active compounds read low 0.788 | S. cerevisiae deletion strains, locus YOR290C, strain snf2, active compounds read low 0.911 | S. cerevisiae deletion strains, locus YOR316C, strain cot1, active compounds read low 0.991 | S. cerevisiae deletion strains, locus YPL055C, strain LGE1, active compounds read low 0.902 and 0.943 | S. cerevisiae deletion strains, locus YPL078C, strain atp4, active compounds read low 0.941 | S. cerevisiae deletion strains, locus YPL106C, strain sse1, active compounds read low 0.988 | S. cerevisiae deletion strains, locus YPL240C, strain hsp82, active compounds read low 0.984 | S. cerevisiae deletion strains, locus YPL241C, strain CIN2, active compounds read low 0.997 | S. cerevisiae deletion strains, locus YPR119W, strain clb2, active compounds read low 0.988 | S. cerevisiae deletion strains, locus YPR141C, strain kar3, active compounds read low 0.985 | S. cerevisiae deletion strains, locus YPR167C, strain met16, active compounds read low 0.984 | S. cerevisiae strains, strain wild type, active compounds read low 0.949
active: S. cerevisiae deletion strains, locus YKR001C, strain vps1, active compounds read low 0.864 | S. cerevisiae deletion strains, locus YLR039C, strain RIC1, active compounds read low 1.48 [resistant] | S. cerevisiae deletion strains, locus YLR262C, strain YPT6, active compounds read low 1.41 [resistant] | S. cerevisiae deletion strains, locus YLR342W, strain FKS1 (second series), active compounds read low 0.723 | S. cerevisiae deletion strains, locus YLR342W, strain FKS1, active compounds read low 0.807 | S. cerevisiae deletion strains, locus YLR418C, strain cdc73, active compounds read low 0.76 | S. cerevisiae deletion strains, locus YMR058W, strain fet3, active compounds read low 0.884 | S. cerevisiae deletion strains, locus YMR231W, strain pep5, active compounds read low 0.0843 | S. cerevisiae deletion strains, locus YOR083W, strain WHI5, active compounds read low 0.855 | S. cerevisiae deletion strains, locus YOR106W, strain vam3, active compounds read low 0.644 | S. cerevisiae deletion strains, locus YPL051W, strain arl3, active compounds read low 0.874 | S. cerevisiae deletion strains, locus YPR163C, strain tif3, active compounds read low 0.89 | S. cerevisiae deletion strains, strain wtn01, active compounds read low 0.887

From PubChem BioAssay AID1159580 (chemical genetic matrix, 2015)
